# Data reported in ChEMBL document CHEMBL4513160, “CO-ADD screening of MMV (CH) - Small Polar Library”.
# The whole screen tested about 18,000 compounds, of which fewer than 10 showed an effect of 50% or more. The list is a sample of the results.
# Test system: Pseudomonas aeruginosa
# Assay: Antibacterial activity against Pseudomonas aeruginosa PAO397 [PAO1 d(mexAB-oprM) d(mexCD-oprJ) d(mexEF-oprN) d(mexJKL) d(mexXY) d(opmH)] (CO-ADD:GN_211); MIC in CAMBH media using NBS plates, by OD(600)
# Assay type: functional
# Conditions: Concentration 300 ug.mL-1, ASSAY_TEST Inhibition of Bacterial Growth, detection method Absorption (OD600), MEDIA CAMHB, plate type 384well, CORNING #3640, time 18 hr
row,Structure (SMILES),Inhibition [%]
1,NCCN1C(=O)COc2ccccc21,-12.94
2,CCc1ccccc1CN,3.32
3,CN1CCN(C(N)=O)C(c2ccccc2)C1 (stereo not drawn),4.12
4,NCC(O)CN1CCc2ccccc2C1 (stereo not drawn),-6.8
5,CCN(Cc1[nH]cnc1C)C1CCS(=O)(=O)C1 (stereo not drawn),6.36
6,Cn1c(N)nc2cc(F)ccc21,-7.38
7,Cc1cc(CO)ccc1N1CCOCC1,6.45
8,c1ccc(C/N=C2/CCCCCN2)nc1,23.32
9,Cc1ccc(CC(=O)N2CCC[C@H]2CO)cc1O,9.81
10,CC(CC(=O)N1CC[C@H](O)C1)c1cccc(F)c1 (stereo partly drawn),-15.14
11,COC(=O)CNc1ccc2ccn(C)c(=O)c2c1,13.73
12,COc1ccc(C)c(NC(=O)N(C)CCN(C)C)c1,-15.47
13,CC(C)C(=O)NCc1ccnc(-n2cccn2)c1,10.08
14,NS(=O)(=O)CC1CCCN1CCSc1ccccc1 (stereo not drawn),-5.99
15,CO[C@H]1CNCC1NC(=O)Cc1ccc(F)cc1F (stereo partly drawn),11.48
16,NC1CCCN(c2noc(-c3ccccc3)n2)CC1 (stereo not drawn),0.95
17,CN(c1ccc(O)cc1)S(=O)(=O)c1ccco1,-8.79
18,COc1ccc(C(=O)NCc2ccccn2)cc1F,-44.49
19,COc1cc(F)c(C(=O)N[C@@H]2CCNC[C@H]2O)c(F)c1,19.43
20,CC1(C)Cc2cccc(OCCN)c2O1,-35.66
21,NCCCc1cn[nH]c1,12.47

row,Structure (SMILES),Inhibition [%]
1,CN(C)[C@@H]1CN(C(=O)c2ncccn2)C[C@H]1CO,3.69
2,CN(C)CCOC1CCNCC1,12.65
3,O=C(c1ccsc1)N1CCCN(c2cccnn2)CC1,0.34
4,COc1c(CNC(=O)c2cccs2)c(C)nn1C,-17.79
5,COCCCOc1cnc(C#N)cn1,-8.76
6,Cc1cc(C)cc(OCC(=O)N2CCNCC2)c1,-0.07
7,CC(C)n1nccc1NC(=O)CN(C)Cc1ccco1,9.78
8,CC(C)c1nc(CN(CCO)Cc2nccn2C)co1,-7.36
9,O=C(CN1CCCC1c1ccco1)N1CCOCC1 (stereo not drawn),18.12
10,CC1(C)CN(CC(O)C(F)(F)F)CCO1 (stereo not drawn),7.85
11,COc1cc(CCCN)cc(OC)c1O,4.59
12,COCCNC(=O)NCCc1ccc(C)c(OC)c1,7.38
13,c1ccc(C2=NCCN2)nc1,8.57
14,COc1ccc(CC(C)=O)cn1,4.82
15,NCC1CCCOC1 (stereo not drawn),10.08
16,CN(C)c1ncccc1CNC(=O)COCC1CC1,-2.02
17,CN1CCC(CN(C)S(=O)(=O)c2ccccc2)CC1,-25.1
18,CC(=O)NC(CC(=O)N1CCCC1)c1ccc(Cl)cc1 (stereo not drawn),-24.39
19,CC(CS(C)(=O)=O)NC(=O)C(C)(C)C (stereo not drawn),-7.14
20,COCC(=O)Nc1cccc(CN2CCCC2)c1,-2.77
21,CC(=O)N1CCN(c2ccc(CN)cc2)CC1,-1.93

row,Structure (SMILES),Inhibition [%]
1,O=C(c1ccc(C2CCCNC2)cc1)N1CCSCC1 (stereo not drawn),-23.58
2,CCOCC(=O)N1C[C@H](CO)C[C@H](CN2CCCC2)C1,-0.69
3,CC(CO)Sc1ccc(S(=O)(=O)C(F)F)cc1 (stereo not drawn),16.44
4,NCC(=O)Nc1ccc2c(c1)CCC2,-42.19
5,NC(=O)NC(=O)CCNS(=O)(=O)c1ccccc1Cl,13.15
6,COCCCn1c(SC2CCCCNC2=O)n[nH]c1=O (stereo not drawn),-25.74
7,COCCn1ccnc1CN1CCN(C)C(CO)C1 (stereo not drawn),-3.82
8,COc1ccc(CNc2ccncc2F)cc1C#N,-8.23
9,Fc1ccccc1CN1CCn2ccnc2C1,-12.72
10,CC(=O)N1CCCn2nc(-c3cccnc3)cc2C1,11.49
11,CNC(=O)c1nc(-c2ccc(C(F)(F)F)cc2)no1,32.14
12,COc1ccc(Br)c(S(=O)(=O)N(C)C)c1,-20.8
13,CN(C)C1CCCN(C(=O)c2n[nH]c(N)c2Cl)CC1 (stereo not drawn),-17.73
14,COc1ccc(C(=O)N2C[C@@H](CO)[C@H](N(C)C)C2)cn1,-8.8
15,CN1CCC(CN(C)Cc2cncs2)C1 (stereo not drawn),2.31
16,O=C(NC(C1CCNCC1)[C@H]1C[C@H](O)C1)C1(CO)CC1 (stereo partly drawn),10.73
17,OCc1ccncc1NCC1CCOCC1,8.94
18,CC(C)(C(=O)N1CC[S+]([O-])C(C)(C)C1)c1ccccc1 (stereo not drawn),12.17
19,O=C(CCc1ccccn1)NCCn1cccc1,9.1
20,CC(c1ccc(F)cc1)N(C)C(=O)CCCN (stereo not drawn),-12.4
21,CNc1nnc(SCc2csc(NC(C)=O)n2)s1,-5.82

row,Structure (SMILES),Inhibition [%]
1,Cn1nc(C(F)(F)F)c(Cl)c1C(=O)N[C@@H]1CCNC1,31.11
2,CC(=O)NC1CCN(Cc2ccc(F)c(F)c2)CC1,-27.6
3,Cc1cc(=O)n(C)cc1NC(=O)CCc1ccccn1,1.98
4,CC1(C)C(=O)NCCN1S(=O)(=O)c1ccccc1,-8.7
5,N#Cc1ccc(CN)cc1F,2.48
6,O=C1CN(Cc2ncc[nH]2)CCN1C1CCCC1,2.49
7,O=C(CCc1ccc2[nH]ccc2c1)N1CCOCC1,-29.4
8,O=C(NCCCN1CCc2ccccc2C1)C1CC1,-1.62
9,NCc1nc2c(s1)CCCC2,-13.62
10,COc1ccc(Cl)cc1NC(=O)N[C@@H]1CNCC[C@H]1O,-35.77
11,CCC(C(=O)Nc1ccccc1)N1CCS(=O)(=O)CC1 (stereo not drawn),18.51
12,O=C(c1ccc(Br)cn1)N1CCN(CCO)CC1,18.45
13,CNC(=O)c1ccc(C)c(NC(=O)c2ccco2)c1,-0.03
14,CCOc1cc(C(=O)NC2=NCCS2)ccc1OC,13.17
15,COCCNCCNC(=O)c1ccc(Cl)c(C)c1,-10.19
16,CC(Cn1cccn1)NC(=O)CCc1ccc(F)cc1 (stereo not drawn),-50.8
17,NCC1CCN(c2cnn(CC3CCC3)c(=O)c2)CC1,-9.55
18,c1nsnc1-c1nc(C2CCCO2)no1 (stereo not drawn),-21.13
19,CS(=O)(=O)CC1(CNc2cccc(C(F)(F)F)n2)CC1,-21.2
20,O=C(CNC(=O)N1CCC=C(Br)C1)N1CCCCC1,-37.56
